The values that follow come from the antibiotic and cytotoxicity screens of Wong et al. (2023).

In all, about 39,000 compounds went through this assay and about 3,300 (8.5%) were called active. This is one part of a sample in which actives are shown more often than they occur.

The test concerns HepG2. In words: cytotoxicity call (relative viability < 0.9). The conditions noted are these: 10 µM.
For the compound `COc1ccc2c3c([nH]c2c1)[C@@H](CO)N(C[C@]13CN(CC2CCCCC2)C1)C(=O)Nc1cccc(c1)F`, the cytotoxicity call was “active”.

In the case of `C[C@@H]1CN([C@@H](C)CO)C(=O)c2cc(C#Cc3ccc(F)cc3)cnc2O[C@@H]1CN(C)CC1CCOCC1`, the cytotoxicity call is “inactive”. Under `Cc1cncc2cccc(S(=O)(=O)N[C@H]3CN[C@H](COC(=O)NCCOCCOCCN)C3)c12` stands “inactive”; under `C[C@H]1CN([C@@H](C)CO)C(=O)c2cc(NC(=O)Nc3cccc4ccccc34)ccc2O[C@H]1CN(C)S(=O)(=O)c1cccs1`, “inactive”; under `C[C@@H]1CN([C@@H](C)CO)C(=O)CCCn2cc(nn2)CO[C@H]1CN(C)S(=O)(=O)c1cccc(C#N)c1`, “inactive”.

As for `C[C@@H]1CCCCO[C@H](CN(C)S(=O)(=O)c2cn(C)cn2)[C@@H](C)CN([C@@H](C)CO)C(=O)c2cc(NS(=O)(=O)c3cn(C)cn3)ccc2O1`, the cytotoxicity call is “inactive”.

For the compound `C[C@H](CO)N1C[C@H](C)[C@H](CN(C)C(=O)Nc2cccc3ccccc23)OCCCC[C@H](C)Oc2ccc(NS(=O)(=O)c3ccc(Cl)cc3)cc2C1=O`, the cytotoxicity call is “inactive”. Under `C[C@@H]1CN([C@H](C)CO)C(=O)Cc2cc(NC(=O)Cc3cn(C)c4ccccc34)ccc2O[C@H]1CN(C)Cc1ccc(Cl)c(Cl)c1` stands “inactive”; under `CO[C@@H]1CN(C)C(=O)c2ccc(NS(=O)(=O)c3cn(C)cn3)cc2OC[C@@H](C)N(CC2CC2)C[C@H]1C`, “inactive”.

Regarding `COc1ccc(NC(=O)Nc2ccc3c(c2)CC(=O)N([C@@H](C)CO)C[C@@H](C)[C@H](CN(C)CC2CCCCC2)O3)cc1`, the cytotoxicity call was “active”. As to `C=CC1CN2CCC1CC2C(O)c1ccnc2ccc(OC)cc12` (configuration not stated), the cytotoxicity call is “inactive”. The result for `C[C@@H]1CN([C@H](C)CO)S(=O)(=O)c2ccc(C#Cc3ccncc3)cc2O[C@H]1CN(C)C(=O)C1CCOCC1` reads “active”; that for `C[C@@H]1CN([C@H](C)CO)C(=O)Cc2cc(NS(=O)(=O)c3ccc(F)cc3)ccc2O[C@H]1CN(C)Cc1ccncc1`, “inactive”; that for `NC(=O)NCC#Cc1ccc2c(c1)[C@]1(C(=O)N2)[C@H](C(N)=O)[C@H]2C(=O)O[C@H](c3ccccc3)[C@H](c3ccccc3)N2[C@@H]1c1ccccc1OCCO`, “inactive”. In the case of `C[C@H]1CN([C@@H](C)CO)C(=O)c2cccc(NC(=O)Nc3ccccc3)c2O[C@@H]1CN(C)C(=O)Nc1ccc(C(F)(F)F)cc1`, the cytotoxicity call was “inactive”. For the compound `CCOC(=O)c1cc2c(c(-c3ccccc3)n1)[C@@H](CCO[Si](C)(C)C(C)(C)C)N(S(=O)(=O)C(C)(C)C)C2`, the cytotoxicity call is “inactive”. Consider `CC(=O)OCC(=O)C1(O)CCC2C3CCC4=CC(=O)CCC4(C)C3C(O)CC21C` (configuration not stated), for which the cytotoxicity call is “inactive”. Turning to `CC(C)NC(=O)Nc1ccc2c(c1)C(=O)N([C@@H](C)CO)C[C@H](C)[C@@H](CN(C)Cc1ccc(C(F)(F)F)cc1)OCCCC[C@H](C)O2`, the cytotoxicity call was “active”. Under `C[C@@H]1CCCCO[C@H](CN(C)C(=O)CCC(F)(F)F)[C@@H](C)CN([C@H](C)CO)C(=O)c2cc(NC(=O)NC3CCCCC3)ccc2O1` stands “inactive”; under `C[C@@H]1CN([C@H](C)CO)C(=O)c2cccc(NC(=O)Nc3ccc(C(F)(F)F)cc3)c2O[C@H]1CN(C)Cc1ccc(Cl)c(Cl)c1`, “inactive”. Turning to `C[C@H](CO)N1C[C@H](C)[C@@H](CN(C)S(=O)(=O)c2cn(C)cn2)Oc2c(NC(=O)Nc3ccccc3)cccc2C1=O`, the cytotoxicity call was “inactive”.

In the case of `C[C@@H]1CN([C@@H](C)CO)C(=O)c2cccc(NC(=O)Nc3ccc(F)cc3)c2O[C@@H]1CN(C)C(=O)Nc1cccc2ccccc12`, the cytotoxicity call was “inactive”. On to `C[C@@H]1CN([C@H](C)CO)C(=O)Cc2cc(N(C)C)ccc2O[C@@H]1CN(C)S(=O)(=O)c1ccc(Cl)cc1`, for which the cytotoxicity call is “inactive”. Regarding `O=S(=O)(NCCCN(CCCc1ccccc1)CCCc1ccccc1)c1cccc2cnccc12`, the cytotoxicity call is “inactive”. Take `C[C@@H]1CN([C@@H](C)CO)C(=O)c2cc(NC(=O)Nc3ccc(C(F)(F)F)cc3)ccc2O[C@@H](C)CCCCO[C@@H]1CN(C)Cc1ccc(C(F)(F)F)cc1`: the cytotoxicity call was “inactive”. Under `C[C@@H]1CN([C@H](C)CO)C(=O)c2cc(NC(=O)CCC(F)(F)F)ccc2O[C@H]1CN(C)Cc1ccc(C(F)(F)F)cc1` stands “inactive”; under `C[C@H](CO)N1C[C@H](C)[C@H](CN(C)CC2CC2)Oc2c(NS(=O)(=O)c3cccs3)cccc2C1=O`, “inactive”; under `Cc1ccc(S(=O)(=O)N(C)C[C@@H]2OCCCC[C@@H](C)Oc3ccc(NC(=O)Nc4ccc(F)cc4)cc3C(=O)N([C@H](C)CO)C[C@@H]2C)cc1`, “inactive”.

Turning to `C[C@H](CO)N1C[C@H](C)[C@H](CN(C)C(=O)Nc2ccccc2C(F)(F)F)OCc2cn(nn2)CCCC1=O`, the cytotoxicity call was “inactive”. The result for `C[C@@H]1CCCCO[C@H](CN(C)C)[C@@H](C)CN([C@H](C)CO)C(=O)c2cc(NC(=O)Nc3cccc4ccccc34)ccc2O1` reads “inactive”. Regarding `C[C@H]1CN([C@@H](C)CO)C(=O)c2cc(NC(=O)Nc3ccccc3)ccc2O[C@@H]1CN(C)C(=O)Nc1cccc2ccccc12`, the cytotoxicity call was “inactive”. Under `C[C@@H]1CCCCO[C@@H](CN(C)Cc2ccc(Cl)c(Cl)c2)[C@H](C)CN([C@@H](C)CO)C(=O)c2cc(NC(=O)Nc3ccccc3)ccc2O1` stands “inactive”; under `COC(=O)C1=C(C)NC(C)=C(C(=O)OC(C)(C)CN(C)CCC(c2ccccc2)c2ccccc2)[C@@H]1c1cccc([N+](=O)[O-])c1`, “inactive”. Turning to `C=CC[C@@H](CC(=O)N[C@H](CO)Cc1ccccc1)C(=O)NCCOC(=O)[C@@H](CC=C)CC(=O)OC(C)(C)C`, the cytotoxicity call was “inactive”. As to `C[C@H]1CN([C@@H](C)CO)C(=O)Cc2cc(NC(=O)Nc3cccc4ccccc34)ccc2O[C@H]1CN(C)Cc1ccccc1`, the cytotoxicity call was “inactive”. Under `C[C@@H]1CN([C@@H](C)CO)C(=O)c2cc(NC(=O)Nc3ccccc3)ccc2O[C@@H](C)CCCCO[C@H]1CN(C)Cc1ccncc1` stands “inactive”; under `COc1ccc(S(=O)(=O)N(C)C[C@@H]2OCCCC[C@H](C)Oc3ccc(NS(=O)(=O)c4ccc(Cl)cc4)cc3C(=O)N([C@H](C)CO)C[C@H]2C)cc1`, “active”; under `C[C@H]1CCCCO[C@H](CN(C)C(=O)NC2CCCCC2)[C@@H](C)CN([C@@H](C)CO)C(=O)c2cc(NS(=O)(=O)c3ccc(Cl)cc3)ccc2O1`, “inactive”. The result for `C[C@H]1CN([C@@H](C)CO)C(=O)c2cc(-c3cccnc3)cnc2O[C@H]1CN(C)Cc1ccc(-c2ccccc2)cc1` reads “inactive”; that for `CO[C@@H]1CN(C)C(=O)c2ccc(NC(=O)C3CC3)cc2OC[C@@H](C)N(C(=O)C2CCOCC2)C[C@H]1C`, “inactive”; that for `CC(C)NC(=O)Nc1ccc2c(c1)C(=O)N([C@H](C)CO)C[C@@H](C)[C@H](CN(C)Cc1ccc(C(F)(F)F)cc1)OCCCC[C@@H](C)O2`, “active”. The result for `COc1ccc(NC(=O)Nc2ccc3c(c2)C(=O)N([C@H](C)CO)C[C@@H](C)[C@H](CN(C)C(=O)C2CCCCC2)OCCCC[C@@H](C)O3)cc1` reads “active”.

Consider `C[C@@H]1CN([C@@H](C)CO)C(=O)Cc2cc(NS(C)(=O)=O)ccc2O[C@H]1CN(C)S(=O)(=O)c1cn(C)cn1`, for which the cytotoxicity call was “inactive”. `C[C@H]1CN([C@@H](C)CO)C(=O)c2cc(C#CC3(O)CCCC3)cnc2O[C@@H]1CN(C)C(=O)Nc1ccc2c(c1)OCO2`: the cytotoxicity call is “inactive”.

For `COCC(=O)N1C[C@H](C)[C@H](OC)CN(C)C(=O)c2cc(NC(=O)c3ccc(OC)cc3)ccc2OC[C@@H]1C`, the cytotoxicity call was “inactive”. Regarding `CNC(=O)c1ccc(Nc2ncc(C(F)(F)F)c(NCc3nccnc3N(C)S(C)(=O)=O)n2)cc1`, the cytotoxicity call is “active”. On to `O=S(=O)(c1cccc2cnccc12)N1CCCNCC1`, for which the cytotoxicity call was “active”. The result for `Cl.Cl.OCCN1CCN(CCCN2c3ccccc3Sc3ccc(C(F)(F)F)cc32)CC1` reads “active”; that for `C[C@@H]1CN([C@@H](C)CO)C(=O)Cc2cc(NC(=O)CCC(F)(F)F)ccc2O[C@@H]1CN(C)S(=O)(=O)c1cn(C)cn1`, “inactive”; that for `CC(=O)N1[C@H](CO)[C@@H](c2ccccc2)[C@@H]1CNC(=O)CN1CCOCC1`, “inactive”.

As to `C[C@@H]1CN([C@@H](C)CO)C(=O)c2cc(NC(=O)Nc3ccc4c(c3)OCO4)ccc2O[C@H]1CN(C)Cc1ccc(-c2ccccc2)cc1`, the cytotoxicity call was “active”. In the case of `C[C@@H]1CN([C@@H](C)CO)C(=O)c2cc(C#CC3CC3)cnc2O[C@H]1CN(C)S(=O)(=O)c1cccc(F)c1`, the cytotoxicity call was “inactive”.

Turning to `C[C@@H]1CN([C@H](C)CO)C(=O)c2cccc(NC(=O)CCCCCC(=O)Nc3ccccc3N)c2O[C@H]1CN(C)Cc1ccccc1`, the cytotoxicity call was “inactive”. With `CN1CCN(C(=O)C[C@@H]2C[C@H]3c4cc(NC(=O)c5ccc6c(c5)OCO6)ccc4O[C@H]3[C@@H](CO)O2)CC1`, the cytotoxicity call was “inactive”. In the case of `C[C@@H]1CN([C@@H](C)CO)C(=O)c2cc(C#Cc3ccccc3F)cnc2O[C@@H]1CN(C)S(=O)(=O)c1ccccc1`, the cytotoxicity call was “inactive”. Under `Cc1ccc(S[C@]2(C(=O)NCC(C)C)CC(=O)N(C3Cc4ccccc4C3)[C@@H]2c2ccc(CO)cc2I)cc1` stands “inactive”; under `CC(C)NC(=O)N(C)C[C@H]1OCCCC[C@@H](C)Oc2ccc(NC(=O)Nc3ccc(F)cc3)cc2C(=O)N([C@@H](C)CO)C[C@H]1C`, “inactive”; under `C[C@H]1CN([C@@H](C)CO)C(=O)Cc2cc(NC(=O)CCCN(C)C)ccc2O[C@@H]1CN(C)Cc1ccc(Oc2ccccc2)cc1`, “active”. The result for `C[C@@H]1CCCCO[C@H](CN(C)C(=O)C2CCCCC2)[C@@H](C)CN([C@H](C)CO)C(=O)c2cc(NC(=O)NC3CCCCC3)ccc2O1` reads “inactive”; that for `C[N+](C)(C)C[C@@H](O)CC(=O)O`, “inactive”.

Regarding `C[C@@H]1CN([C@H](C)CO)C(=O)c2ccccc2-c2ccccc2CO[C@@H]1CN(C)C(=O)Nc1ccc(-c2ccccc2)cc1`, the cytotoxicity call is “inactive”.

Regarding `C[C@@H]1CCCCO[C@@H](CN(C)S(=O)(=O)c2cccs2)[C@H](C)CN([C@@H](C)CO)C(=O)c2cc(NC(=O)Nc3cccc4ccccc34)ccc2O1`, the cytotoxicity call was “inactive”.

As to `COc1cc(C=CC(=O)O)cc(OC)c1O`, the cytotoxicity call was “inactive”. Under `COc1cccc(S(=O)(=O)N2C[C@@H](O)COC[C@@H]3O[C@@H](CC(=O)N4CCN(C)CC4)CC[C@H]32)c1` stands “inactive”. The result for `COc1ccc(CN(C)C[C@H]2OCCCC[C@H](C)Oc3ccc(NC(=O)NC(C)C)cc3C(=O)N([C@@H](C)CO)C[C@@H]2C)cc1` reads “inactive”. For `C[C@H]1CN([C@@H](C)CO)S(=O)(=O)c2ccc(C#Cc3ccccc3)cc2O[C@@H]1CN(C)C(=O)Cc1ccccn1`, the cytotoxicity call was “inactive”.
